The list is not random: actives were taken first. Their share in the collection is about 3%.
Nrf2 activator: Nrf2 pathway activation. AREc32 ARE-luciferase reporter (MCF7-derived line), luminescence, 24 h. Potency, µM (top dose mostly 46.1 µM), for inactives: at the highest dose activation, usual class: activators. 410,000 tested, 0.31% active. AID 624171; also: % of control where 0% means no effect; nearly all actives have a fitted effect of over 65% in size
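Nrf2 activation is followed as ARE-luciferase induction in the AREc32 line after one day of compound treatment; luminescence is read with Steady-Glo.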
Nrf2 inh: blocks Nrf2 signaling | A549 ARE-Fluc reporter, luciferase luminescence, 18-24 h | Potency, µM (series often up to 46 µM), for the others: at the top dose activity change, negative = inhibition, usual class: inhibitors | 360,000 tested, 2.1% active | AID 504444; also: % is scaled to controls: 0 for no effect and ±100 for the full control effect; nearly all actives have a fitted effect of over 60% in size
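Cells were seeded and rested 2 h, then exposed to compounds for 18-24 h. CellTiter-Fluor was read first as a viability measure. BugLite was added 15 min before the final luminescent read of ARE-luciferase activity in A549 cells.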
GALK inh: inhibitors of human galactokinase | AID 1868 | 270,000 tested, 0.007% active | Purified GALK, Kinase-Glo residual ATP luminescence | Potency, µM (doses to about 57.5 µM), inactives show top-dose activity change, negative = inhibition, usual class: inhibitors | P51570; also: % is scaled to controls: 0 for no effect and ±100 for the full control effect
Target sequence (P51570 whole entry, looked up): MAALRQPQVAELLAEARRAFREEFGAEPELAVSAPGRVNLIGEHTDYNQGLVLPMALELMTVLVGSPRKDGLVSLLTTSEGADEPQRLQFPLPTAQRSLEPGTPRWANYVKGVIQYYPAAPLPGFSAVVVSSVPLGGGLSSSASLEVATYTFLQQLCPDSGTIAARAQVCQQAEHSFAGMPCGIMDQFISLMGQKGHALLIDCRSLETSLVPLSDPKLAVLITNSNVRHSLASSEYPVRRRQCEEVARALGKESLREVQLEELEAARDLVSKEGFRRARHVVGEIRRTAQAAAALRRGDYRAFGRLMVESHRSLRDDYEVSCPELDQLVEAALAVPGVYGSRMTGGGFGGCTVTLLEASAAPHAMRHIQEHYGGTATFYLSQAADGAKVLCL
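Galactose (100 uM) and ATP (35 uM) were turned over by 5 nM GALK for 1 h at RT. Kinase-Glo Plus then converted the remaining ATP into a luminescent signal.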
TrxR1 substrate: is turned over as a substrate by rat TrxR1 | AID 588456 | O89049 | 390,000 tested, 0.01% active | Potency, µM (series often up to 114 µM), inactives show top-dose activity change, negative = substrate turnover | purified TrxR1 substrate turnover, NADPH consumption readout; also: % is scaled to controls: 0 for no effect and ±100 for the full control effect; nearly all actives have a fitted effect of over 50% in size
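Rat TrxR1, dispensed at 90 nM, was prereduced with 400 uM NADPH (final) for 5 min at ~22 deg C, then incubated with compound 15 min before 400 uM selenite. A first-read NADPH fluorescence drop versus no-compound background flagged substrates.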
rTrxR1 inhibitor: inhibitors of rat thioredoxin reductase 1. O89049. recombinant rTrxR1, NADPH fluorescence consumption, selenite substrate. Potency, µM (top dose mostly 114 µM), for inactives: at the highest dose activity change, negative = inhibition, most hits filed as inhibitors. 390,000 tested, 1% active. AID 588453; also: % is scaled to controls: 0 for no effect and ±100 for the full control effect; nearly all actives have a fitted effect of over 65% in size
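Rat TrxR1 (90 nM in the dispensed reagent) was pre-reduced with 400 uM NADPH for 5 min at room temperature, then incubated with compound for 15 min. After 400 uM selenite was added, NADPH fluorescence (Ex 340/Em 450 nm) was followed for 8 min.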
A549 tox: kills or reduces viability of A549 cells in Nrf2 counter-screen | A549 ARE-Fluc cells, CellTiter-Fluor viability, 18-24 h | Potency, µM (top dose mostly 46 µM), inactives show at the top dose activity change, negative = cytotoxicity, usual class: inhibitors | 390,000 tested, 0.16% active; also: % is scaled to controls: 0 for no effect and ±100 for the full control effect
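Cytotoxicity counterscreen: CellTiter-Fluor fluorescence was measured in A549 ARE_Fluc cells after 18-24 h of compound exposure in a concentration series. The subsequent BugLite luminescent read reports ARE-luciferase activity.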
* hit, by the source's call; ? = inconclusive; . = not tested or not shown; [ ] = another dose, or the depositor's remark. Calls follow the shape of the dose curve; as a rule, active = well fitted curve in the direction sought with a large enough effect; inconclusive = small, poorly fitted or top-dose-only effect, or another doubt; inactive = no such curve, though single readings can be large; an effect the other way counts as inactive or inconclusive. Potency is read from the fitted curve at half-maximal effect.

SMILES	Nrf2 activator	Nrf2 inh	GALK inh	TrxR1 substrate	rTrxR1 inhibitor	A549 tox
COc1cc(N2C(=O)C=CC2=O)ccc1N1C(=O)C=CC1=O	-2%	?	.	1%[11.4 µM]	0.5µM*	?
COc1cccc(CCNC(=O)c2cnc3sc(N4CCCC4)nn3c2=O)c1	0%	?	.	105%	-11%	1%
CC(C)(C)OC(=O)CNC(=O)c1[nH]cnc1C(=O)NCCCCCNC(=O)OC(C)(C)C	-1%	26µM*	.	-5%	0%	-14%
CCOC(=O)c1c(NC(=O)C(C)Oc2ccccc2F)sc(C(C)=O)c1C (configuration not stated)	3%	-7%	.	4%	12%	0%
CCN(CC)C(=O)C1CCCN(c2ncnc3c2cnn3-c2ccc(Cl)cc2)C1 (configuration not stated)	-4%	21µM*	.	3%	7%	-1%
CC1(C)OC2CC3C4CC(F)C5=CC(=O)C=CC5(C)C4(F)C(O)CC3(C)C2(C(=O)CO)O1 (configuration not stated)	1%	?	-1%	0%	-1%	-11%
Cc1c(S(=O)(=O)c2ccccn2)c(N)n(Cc2ccccc2Cl)c1C	2%	-2%	.	8%[57.1 µM]	?	-5%
CC(C)Cc1ccc(S(=O)(=O)N2CCOCC2)cc1	0%	9%	-1%	2%[57.1 µM]	26%[57.1 µM]	-3%
CC(=O)/C=C/c1ccccc1Oc1c(F)c(F)nc(F)c1F	7.9µM*	6%	-2%	0%	11%	9%
COC(=O)c1[nH]c2c(c1C)C(=O)CC(c1ccc(OC)c(OC)c1)C2 (configuration not stated)	0%	?	-1%	5%	14%	-4%
Cc1noc(C)c1S(=O)(=O)N(CC(=O)Nc1ccc(C(F)(F)F)cc1)c1ccc(C(C)C)cc1	4%	16µM*	.	-9%	5%	-13%
COC/C=C/C1=CC2=CC(=O)C(C)(OC(=O)C3CCCC3)C(=O)C2=CO1 (configuration not stated)	4%	-2%	-2%	10%[57.1 µM]	13µM*	-15%
CC(=O)N1c2ccc(S(=O)(=O)NCCC(=O)NCCc3ccc(C)cc3)cc2CC1C (configuration not stated)	0%	16µM*	10%	-8%	-10%	-8%
Cc1[nH]n(-c2ccccc2)c(=O)c1C(=O)c1cccc(F)c1	0%	23µM*	5%	-11%	-10%	13%
CC(/C=N/NC(=O)c1nnn(-c2nonc2N)c1CN1CCCCC1)=C\c1ccccc1	2%	5.2µM*	-2%	-12%	2%	?
CCOc1ccc(C(=O)Nc2c(C(=O)Nc3ccccc3F)oc3ccccc23)cc1OCC	-1%	1%	.	0%	2%	5%
COc1cc(NS(=O)(=O)c2ccc(NC(=S)NC(=O)/C=C/c3ccco3)cc2)ncn1	14%	1%	6%	-17%	56µM*	-11%
CC(=O)Nc1ccc(NCc2nnc3n2CCCCC3)cc1	0%	.	.	1%[57.1 µM]	21%[57.1 µM]	3%
CCn1c(N2CCN(S(=O)(=O)c3ccccc3C(F)(F)F)CC2)nc2ccccc21	3%	21µM*	2%	6%[11.4 µM]	?	-13%
COC(=O)c1nc(Nc2cc(F)cc(F)c2)nc(NC2CCCC2)n1	.	17%	.	.	.	1%
C/C(=N\NC(=S)NCc1ccccc1)c1ccccc1	9%	?	2%	0%	16%	2%
COc1ccc(C(=O)NC(C)c2nc3ccccc3n2C)cc1OC (configuration not stated)	0%	-11%	2%	-1%[57.1 µM]	6%[57.1 µM]	-10%
COc1ccccc1NC(=O)c1ccc2[nH]c(C)cc(=O)c2c1	5%	-6%	.	-2%	12%	3%
Cc1cc(C)nc(SCc2cc(=O)c(OC(=O)c3ccc(Cl)c([N+](=O)[O-])c3)co2)n1	5%	0%	-3%	-2%	?	-3%
Clc1ccccc1C1=CC(c2ccco2)n2ncnc2N1 (configuration not stated)	11µM*	4%	-1%	39%	-39%	1%
